# According to PubChem BioAssay (NCATS):
# Results filed as inconclusive are left out. A call without a number means that no potency is given here. Active and inactive are the calls of the source. Calls follow the shape of the dose curve; as a rule, active = well fitted inhibition curve with a large enough effect; inconclusive = small, poorly fitted or top-dose-only effect; inactive = no such curve, though single readings can be large or run the other way.
# Tested on: Zika virus NS2B-NS3 protease (linked construct)
# Assay: Primary screen NINDS Rhodamine qHTS for Zika virus inhibitors (AID 1347160); also: nearly all actives have a fitted effect of over 55% in size
# Conditions: purified NS2B-NS3 protease, Rhodamine110 substrate fluorescence; series mostly up to 33.1 µM
# How it was run: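 Purified NS2B-NS3 protease with the NS2B hydrophilic domain joined by a flexible linker (25 nM) in 10 mM Tris-HCl pH 8.0, 0.01% Tween 20, preincubated 15 min at RT with compound; Rhodamine110 peptide substrate 1.5 µM; fluorescence change over 15 min; 4-parameter Hill fit.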
row,Compound,Potency
1,C=C(C)[C@@]1(O)C[C@@]2(C)C(=CC1=O)CC[C@@H](O)[C@@H]2C,inactive
2,COC(=O)C1=C[C@@H](O)[C@@H](O)[C@H](O[C@@H]2O[C@H](CO)[C@@H](O)[C@H](O)[C@H]2OC(=O)/C=C/c2ccccc2)C1,inactive
3,C/C=C1\[C@H](O[C@@H]2O[C@H](CO)[C@@H](O)[C@H](O)[C@H]2O)OC=C(C(=O)OCCc2ccc(O)cc2)[C@H]1CC(=O)OCCc1ccc(O)cc1,inactive
4,COc1cc(O)cc(O[C@@H]2O[C@H](CO)[C@@H](O[C@@H]3OC[C@](O)(CO)[C@H]3O)[C@H](O)[C@H]2O)c1OC,inactive
5,COc1ccccc1CN[C@H]1CCCN[C@H]1c1ccccc1,inactive
6,CC[C@H]1OC(=O)[C@H](C)C(=O)[C@H](C)[C@@H](OC2O[C@H](C)C[C@H](N(C)C)[C@H]2O)[C@@H](C)C[C@@H](C)C(=O)/C=C/[C@]1(C)O (some centres not stated),inactive
7,COC(=O)C[C@@H]1C(C(=O)O)=CO[C@@H](O[C@@H]2O[C@H](CO)[C@@H](O)[C@H](O)[C@H]2O)/C1=C\COC(=O)/C=C/c1ccc(O)c(OC)c1,inactive
8,C=C1[C@H](OC(C)=O)[C@H]2[C@@H](OC(C)=O)C(C)C[C@]2(OC(C)=O)C(=O)[C@H](C)/C=C/C(C)(C)C(=O)[C@H](OC(=O)C(C)C)[C@H]1OC(C)=O (some centres not stated),inactive
9,COc1ccc2[nH]c(S(=O)Cc3ncc(C)c(OC)c3C)nc2c1 (configuration not stated),inactive
10,CC(C)C1NC(=O)C2CCCN2C1=O (configuration not stated),inactive
11,CCCO[C@@H]1O[C@H](CO)[C@@H](O)[C@H](O)[C@H]1O[C@@H]1OC[C@@H](O)[C@H](O)[C@H]1O,inactive
12,Cc1ccc(-c2c(-c3nn(C)c4ncnc(N5CC[C@H](N6CCCCC6)C5)c34)cnn2C)cc1,inactive
13,C/C(=C\CO)CC/C=C(\C)C(=O)O[C@@H]1O[C@H](CO)[C@@H](O)[C@H](O)[C@H]1O,inactive
14,COC(=O)[C@H](Cc1cccc(C(=N)N)c1)[C@@H](C)NC(=O)c1ccc(-c2cc[n+]([O-])cc2)cc1,inactive
15,Cc1cc(OCCN2CCOCC2)nn1-c1ccc2ccccc2c1,inactive
16,C/C=C(\C)C(=O)OC[C@H]1O[C@H](O[C@H]2O[C@H](CO)[C@@H](O)[C@H](O)[C@H]2O[C@@H]2O[C@H](CO)[C@@H](O)[C@H](O)[C@H]2O)[C@H](O[C@@H]2O[C@H](CO)[C@@H](O)[C@H](O)[C@H]2O)[C@@H](O)[C@@H]1O,inactive
17,CC1(C)CC[C@]2(C(=O)O[C@@H]3O[C@H](CO)[C@@H](O)[C@H](O)[C@H]3O)CC[C@]3(C)C(=CCC4[C@@]5(C)C[C@H](O)[C@H](O[C@@H]6O[C@H](C(=O)O)[C@@H](O)[C@H](O)[C@H]6O)[C@@](C)(CO)C5CC[C@]43C)C2C1 (some centres not stated),inactive
